Screening data from PubChem BioAssay.
FBPA Giardia inh: qHTS Assay for Inhibitors of Fructose-1,6-bisphosphate Aldolase from Giardia Lamblia; purified Giardia FBPA; Potency, µM (series often up to 59.6 µM), for the others: at the highest dose activity, negative = inhibition, actives largely listed as inhibitors; 0.71% of 290,000 active; further: potency means the concentration at half of the fitted maximal effect; nearly all actives have a fitted effect of over 55% in size
Target sequence (A8B2U2 whole entry, looked up): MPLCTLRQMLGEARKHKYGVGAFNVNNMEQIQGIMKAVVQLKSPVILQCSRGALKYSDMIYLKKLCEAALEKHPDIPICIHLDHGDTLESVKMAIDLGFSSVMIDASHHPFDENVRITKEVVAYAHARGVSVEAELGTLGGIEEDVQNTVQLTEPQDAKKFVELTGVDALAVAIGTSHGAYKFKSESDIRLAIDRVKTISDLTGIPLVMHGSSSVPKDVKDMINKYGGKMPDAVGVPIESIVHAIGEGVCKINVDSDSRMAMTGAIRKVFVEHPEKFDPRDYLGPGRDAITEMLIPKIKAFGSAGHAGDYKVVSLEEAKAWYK
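Giardia FBPA (40 nM reagent) was preincubated 10 min at RT with compound (up to 57.5 uM final), then substrate plus GAPDH/TPI/NAD/arsenate coupling system with diaphorase/resazurin was added; resorufin fluorescence (525/598 nm) was read after 20 min.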
VACV Venus inh: qHTS for Stage-Specific Inhibitors of Vaccinia Orthopoxvirus: Venus Reporter Primary qHTS; Vaccinia virus Venus reporter expression, fluorescence; Potency, µM (highest dose often 36.5 µM), for the others: at the highest dose activity change, negative = inhibition, usual class: inhibitors; 0.46% of 330,000 active; AID 720580, 2013; calls by dose curve; tested in A549 cells; further: potency means the concentration at half of the fitted maximal effect; nearly all actives have a fitted effect of over 30% in size
HCV inh: qHTS Assay for Inhibitors of Hepatitis C Virus (HCV) | Huh7.5.1 HCVcc-Cre infection, luciferase reporter, 44 h | 3.4% of 340,000 active | AID 651820, 2012 | Potency, µM (series often up to 41.8 µM), inactives show top-dose activity change, negative = inhibition, usual class: inhibitors; further: potency means the concentration at half of the fitted maximal effect
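Cells seeded at 1,000/well and cultured 4 h, then compounds added followed by HCVcc-Cre virus (~0.5 moi). After 44 h further culture, luciferase substrate was added, plates held 15 min at room temperature, and luminescence read for 15 sec.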
HCMV inh: qHTS Assay for inhibitors of the human cytomegalovirus (HCMV). activity change, negative = inhibition, % at 57.5 µM. AID 1259415, 2018. HFF cells, HCMV-luciferase reporter, 72 h; active compounds read low. 4.5% of 410,000 active; in the data active means activity change below about -60%; inconclusive means no clear call, values can overlap the other calls; inactive means above about -39%
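Inhibition of viral replication was scored as loss of reporter luminescence in HFFs infected with HCMV-luciferase (MOI 1 PFU/cell) for 72 h; compounds tested at 2 doses, normalized to buffer and Salinomycin controls.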
FMDV inh: High Throughput Screening for Foot and Mouth Disease Virus Antivirals | FMDV antiviral cell-based qHTS | Potency, µM (highest dose often 57.9 µM), for the others: at the highest dose activity change, negative = inhibition, actives largely listed as inhibitors | 1.2% of 410,000 active | AID 1159524, 2015; calls by dose curve; tested in HEK293T cells; further: read-out not given here; potency means the concentration at half of the fitted maximal effect; nearly all actives have a fitted effect of over 45% in size
VACV mCherry inh: qHTS for Stage-Specific Inhibitors of Vaccinia Orthopoxvirus: mCherry Reporter Primary qHTS. AID 720579, 2013. Vaccinia virus mCherry reporter infection, fluorescence. 0.63% of 310,000 active. Potency, µM (titrated, usually from 36.5 µM), for inactives: at the top dose activity change, negative = inhibition, actives largely listed as inhibitors; calls by dose curve; tested in A549 cells; further: potency means the concentration at half of the fitted maximal effect; nearly all actives have a fitted effect of over 35% in size
Numbers without * were called inactive; i = inactive; ? = inconclusive; nt = no result given; [ ] = another dose, or the depositor's remark. Sampled rows, rich in hits. Any-hit rate of the full collection: about 7.5%. Unless noted, the call rests on the fitted dose curve; in most records, active means well fitted curve in the direction sought with a large enough effect; inconclusive means small, poorly fitted or top-dose-only effect, or another doubt; inactive means no such curve, though single readings can be large; an effect the other way counts as inactive or inconclusive. On the % scale 0 is the no-effect control and ±100 the full control effect.

SMILES | FBPA Giardia inh | VACV Venus inh | HCV inh | HCMV inh | FMDV inh | VACV mCherry inh
COC(=O)c1cccnc1-n1c(=O)c2cccnc2n(Cc2ccc(Cl)cc2)c1=O | -1% | nt | 10% | 11 | -7% | nt
COc1ccccc1Nc1nc(NCC(C)C)nc(N)c1[N+](=O)[O-] | -1% | ? | ? | -85* | ? | -6%[7.34 µM]
COc1ccc2c(Sc3ccccc3)c(C(=O)NCCN(C)C)[nH]c2c1 | nt | -26% | nt | -27 | 16% | ?
CCCCOc1c(Cl)cc(C(=O)N2CCN(CC(=O)N3CCCC3)CC2)cc1OCC | nt | ? | 10µM* | -29 | -29% | ?
CSc1nsc(/C=C/Nc2ccc(O)cc2C)c1C#N | 18µM* | -5% | ? | 21 | 24% | -23%
O=C1NC[C@@H](CCCCN2C[C@H](Cc3ccccc3)N(Cc3ccccc3)C(=O)C2=O)N(CCc2ccccc2)C1=O | nt | 12% | nt | -14 | 42% | 20%
COc1ccccc1-c1ccc(OCCCN2CCC(C(O)(c3ccccc3)c3ccccc3)CC2)cc1 | nt | nt | nt | -99* | nt | nt
CN(C)CCCNC(=O)c1ccc(-c2nc(-c3ccc(Cl)cc3)cs2)cc1 | 3% | 22µM* | 10µM* | 34 | 37% | ?
O=C(NC1CC1)c1cccc(Oc2ccccc2)c1 | 10% | -8% | -6% | 7 | 35% | -9%
COc1ccc(-c2cc(=O)c3c(O)c(OC)c(O)cc3o2)cc1 | 3% | -25% | -25% | 33 | -23% | ?
CCCS(=O)(=O)Nc1ccc(Nc2c3ccccc3nc3ccccc23)c(OC)c1 | nt | ? | ? | -76* | -14% | ?
COc1cccc(CN2C(=O)c3ccccc3C2C(=O)NCCc2ccccc2)c1 (stereo not given) | nt | 3% | nt | 18 | 0% | -7%
O=C(CS(=O)(=O)c1ccccc1)Nc1nc(-c2ccc(F)cc2)cs1 | ? | nt | 19% | ? | ? | nt
Cc1ccc(NC(=O)CN(C)C(=O)c2ccc3[nH]c4c(c3c2)CC(C)CC4)cc1 (stereo not given) | nt | ? | ? | -29 | -17% | ?
Cc1c(Cl)cccc1N/C(SCC(=O)N1CCCCCC1)=C(/C#N)c1nc2ccccc2s1 | -5% | -12% | ? | -101* | ? | i
COc1ccc(CC2(CO)CCN(Cc3cnn(-c4ccc(F)cc4)c3)CC2)cc1 | 1% | nt | 10µM* | -10 | ? | nt
O=C(NCC(=O)N1CCN(Cc2ccccc2)CC1)c1cc(Cl)cc([N+](=O)[O-])c1 | nt | nt | ? | -86* | ? | nt
CC1(C(=O)NS(=O)(=O)c2cccc(Cl)c2)CCN1C(=O)c1ccccc1 (stereo not given) | nt | -6% | nt | -20 | -12% | 4%
O=C1C=C(NCCO)C(=O)c2cnccc21 | 10% | nt | nt | nt | nt | nt
Cc1c(Cl)cccc1NC(=S)NNS(=O)(=O)c1ccc([N+](=O)[O-])cc1 | nt | ? | 19% | -12 | 8% | 10µM*
CCCn1c(N)c(C(=O)CSc2nnc(Cc3ccccc3)o2)c(=O)n(C)c1=O | 12% | ? | 10µM* | -32 | ? | -22%
Cc1ccc(CN(CC(=O)N/N=C/c2ccco2)S(=O)(=O)c2ccc(C)cc2)cc1 | -8% | -25% | -9% | -29 | -3% | nt
Cc1cccc2cc(C#N)c(SCC#N)nc12 | 1% | nt | 4% | -67* | -24% | nt
O=C(Nc1nccs1)C1(S(=O)(=O)c2ccc(Cl)cc2)CC1 | 1% | nt | -12% | 14 | -9% | nt
Cc1ccccc1-c1nnc(C2CCN(S(=O)(=O)c3ccc(Cl)cc3)CC2)o1 | nt | -14% | nt | -104* | -18% | -2%
SMILES | FBPA Giardia inh | VACV Venus inh | HCV inh | HCMV inh | FMDV inh | VACV mCherry inh
COC(=O)c1ccc2c(=O)n(CCCCCC(=O)N3CCN(c4ccccc4)CC3)c(=O)[nH]c2c1 | 2% | -9% | 10µM* | -29 | 11µM* | -11%
NC1=NCCCC1 | 10% | nt | nt | nt | -9% | nt
CCOC(=O)N1CCN(C(=O)CSCC(=O)Nc2nc(-c3ccc(C)cc3)cs2)CC1 | 1% | ? | 11µM* | 5 | -21% | ?
COc1ccc(C(=O)CC(=O)Nc2ccc([N+](=O)[O-])cc2)cc1 | -6% | nt | 11µM* | ? | -12% | nt
Cc1onc(-c2ccccc2Cl)c1C(=O)NC(=S)Nc1ccccc1C(N)=O | ? | -13% | 11% | ? | 1% | i
CCCCC(=O)N(CCOC)c1nnc(-c2ccccc2C)s1 | -2% | -16% | 1.8µM* | -15 | -6% | -7%
COc1ccc(Cc2nc3ccc(C(=O)NCc4cc(C)no4)cc3o2)cc1 | 3% | -12% | nt | 3 | 7% | i
COc1ccccc1CN1CCN(Cc2nc(-c3ccc(C)cc3)oc2C)CC1 | 2% | nt | ? | 70 | -24% | nt
CCN(C(=O)CSc1nc(-c2ccccc2)no1)c1cccc(C)c1 | nt | ? | nt | -107* | ? | 2.8µM*
CNC(=O)C1CCN(Cc2cc3ccccc3n2Cc2cccc(C)c2)CC1 | nt | -6% | nt | -10 | -29% | -7%
CN(CC1CCOCC1)C(=O)CC1C(=O)NCCN1CC(c1ccccc1)c1ccccc1 (stereo not given) | nt | -11% | 9% | -35 | -20% | i
O=C(COc1ccc([N+](=O)[O-])cc1)NC(C(=O)O)C(O)c1cccc([N+](=O)[O-])c1 (stereo not given) | 4% | -3% | 27% | -25 | 8% | -3%
O=C(Nc1cccc(/C=C/c2ccccn2)c1)c1cc(Cl)ccn1 | -15% | 3% | 5µM* | 68 | 19% | 3%
FC(F)(F)c1cc(CO[C@@H]2CCCN[C@@H]2c2ccccc2)cc(C(F)(F)F)c1 | nt | -24% | 3.5µM* | 24 | ? | -13%
CN(CC(=O)O)c1ccc(C=O)cc1 | nt | -21% | nt | nt | nt | -5%
COc1ccc(/C=C\C(=O)O[C@@H]2C(O)C(O[C@@H]3OC(C)[C@H](O[C@@H]4OCC(O[C@H]5O[C@H](CO)[C@@H](O)C(O)C5O)C(O)C4O)C(O)C3O)[C@H](OC(=O)[C@]34CCC(C)(C)C[C@@H]3C3=CCC5[C@@]6(C)CC(O)C(O[C@@H]7OC(CO)C(O)[C@H](O)[C@H]7O)[C@@](C)(C(=O)O)C6CC[C@@]5(C)[C@]3(CO)CC4)O[C@H]2C)cc1 (stereo not given in full) | nt | 11µM* | ? | nt | 0% | ?
O=C(N/N=C/c1c[nH]c2ccccc12)c1cc(-c2ccccc2)n[nH]1 | 5% | -17% | ? | 35 | -5% | ?
CC1(C)Cc2c(cnn2-c2ccc(F)cc2)C(NC(=O)C2=NNC(=O)CC2)C1 (stereo not given) | -4% | -7%[7.34 µM] | 3% | 0 | 6% | -16%[7.34 µM]
